Records with an inconclusive call do not appear. Activity calls are given as the source filed them. Unless noted, calls follow the shape of the dose curve; as a rule, active = well fitted curve in the direction sought with a large enough effect; inconclusive = small, poorly fitted or top-dose-only effect, or another doubt; inactive = no such curve, though single readings can be large; an effect the other way counts as inactive or inconclusive.
Tests used:
[1] = qHTS for Inhibitors of Plasmodium falciparum (DD2) proliferation (AID 504314);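 also: parasite DNA measured by SYBR Green fluorescence after red cell lysis; plate controls were DMSO vehicle for no effect and artemisinin wells for full effect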
Procedure, shortened: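 Infected RBCs, 0.3% parasitemia, 2.5% Hct; compound 72 h, 37C/5% CO2; lyse + SYBR Green I, RT overnight, dark; read ex485/em535; normalize to DMSO and artemisinin 0.29 uM.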

[2] = qHTS for Inhibitors of Plasmodium falciparum (GB4) proliferation (AID 504315);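 also: 0% = DMSO vehicle and -100% = 0.29 µM artemisinin control; nearly all actives have a fitted effect of over 50% in size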
Procedure, shortened: (§1)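 Erythrocytes infected with P. falciparum line (0.3% parasitemia, 2.5% hematocrit final) incubated with compounds 72 h at 37 °C, 5% CO2; SYBR Green lysis buffer added, fluorescence read next day. Normalized to 0.29 uM artemisinin and DMSO.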

[3] = qHTS for Inhibitors of Plasmodium falciparum (HB3) proliferation (AID 504318);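 also: 0% = DMSO vehicle and -100% = artemisinin control; nearly all actives have a fitted effect of over 60% in size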
Procedure, shortened: as §1

[4] = qHTS for Inhibitors of Plasmodium falciparum (CP250) proliferation (AID 504320);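 also: plate controls were DMSO vehicle for no effect and 0.29 µM artemisinin control for full effect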
Procedure, shortened: as §1

[5] = molecular target: Atrial natriuretic peptide receptor 1 (Homo sapiens) (UniProt P16066); experiment: Natriuretic polypeptide receptor (hNpr1) antagonism - Pilot CMLD screen (AID 1347052; calls by dose curve;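 also: HEK293 cells with hNpr1 stimulated by hNppA peptide at 0.1 nM; cGMP level read as GloSensor luciferase luminescence after agonist stimulation; series mostly up to about 9.2 µM; % is scaled to controls: 0 for no effect and ±100 for the full control effect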)
Sequence of Atrial natriuretic peptide receptor 1 (Homo sapiens) (P16066 whole entry, looked up): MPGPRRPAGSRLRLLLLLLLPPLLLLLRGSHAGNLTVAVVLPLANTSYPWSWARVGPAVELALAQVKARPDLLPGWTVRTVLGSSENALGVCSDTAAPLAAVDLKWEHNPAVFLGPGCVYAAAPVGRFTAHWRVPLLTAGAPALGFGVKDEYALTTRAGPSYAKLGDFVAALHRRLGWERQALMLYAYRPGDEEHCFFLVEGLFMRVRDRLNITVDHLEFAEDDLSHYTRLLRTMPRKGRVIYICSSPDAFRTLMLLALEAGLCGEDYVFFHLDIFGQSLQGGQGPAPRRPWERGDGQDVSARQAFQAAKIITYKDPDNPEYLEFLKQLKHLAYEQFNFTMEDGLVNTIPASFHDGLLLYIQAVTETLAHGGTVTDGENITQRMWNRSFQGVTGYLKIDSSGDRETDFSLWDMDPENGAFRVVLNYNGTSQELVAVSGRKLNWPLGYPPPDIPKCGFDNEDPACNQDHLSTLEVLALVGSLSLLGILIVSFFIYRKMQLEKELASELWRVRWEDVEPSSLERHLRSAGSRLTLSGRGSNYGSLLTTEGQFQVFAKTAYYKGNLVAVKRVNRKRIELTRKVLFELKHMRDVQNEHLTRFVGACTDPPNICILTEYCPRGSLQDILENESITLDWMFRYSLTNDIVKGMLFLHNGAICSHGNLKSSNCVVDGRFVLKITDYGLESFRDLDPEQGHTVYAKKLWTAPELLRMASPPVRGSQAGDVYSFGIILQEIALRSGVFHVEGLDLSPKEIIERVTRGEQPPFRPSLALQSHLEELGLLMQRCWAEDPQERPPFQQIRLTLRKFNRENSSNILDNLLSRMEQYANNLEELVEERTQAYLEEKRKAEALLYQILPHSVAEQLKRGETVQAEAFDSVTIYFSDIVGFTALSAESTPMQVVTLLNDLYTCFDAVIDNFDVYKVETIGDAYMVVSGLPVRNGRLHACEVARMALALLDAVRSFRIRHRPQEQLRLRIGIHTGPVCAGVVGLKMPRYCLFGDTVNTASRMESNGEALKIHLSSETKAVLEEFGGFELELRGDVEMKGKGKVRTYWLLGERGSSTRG

C#CCN1C(=O)CC[C@@]23C1=NC(C(=O)OC)=C(C(=O)OC)[C@@H]2N(CC=C(C)C)c1ccccc13
inactive: Potency [1] | Potency [2] | Potency [3] | Potency [4] | Potency [5]

COC(=O)N1C2=C(c3ccccc3[C@@H]1CC(=O)O)[C@@H]1O[C@@H](C2)c2ccccc21
inactive: Potency [1] | Potency [2] | Potency [3] | Potency [4] | Potency [5]

Cc1cc(C)cc(CO[C@H]2C=C[C@@H](c3ccccc3)O[C@H]2CO)c1
inactive: Potency [1] | Potency [2] | Potency [3] | Potency [4] | Potency [5]

CCN1C(=NCCCCO)NC(c2cccc(C(F)(F)F)c2)C(C(=O)OC)=C1C (stereo not given)
inactive: Potency [1] | Potency [2] | Potency [3] | Potency [4] | Potency [5]

COc1ccc(-c2nc3c(c4c2C[C@H](c2ccccc2)OC4)CN(C(=O)NCc2ccco2)CC3)c(C)c1
inactive: activity, negative = inhibition [1] -0.324% [at 1.12 µM] | Potency [2] | Potency [3] | Potency [4] | Potency [5]

COc1ccc2c(c1)C(=O)[C@H](OC(=O)N[C@H]1CCCc3ccccc31)[C@@H](c1ccc(OC)c(Br)c1)O2
inactive: Potency [1] | Potency [2] | Potency [4] | Potency [5]

COc1ccc(O[C@H]2C=C[C@@H](c3ccccc3)O[C@H]2CON=C2[C@H]3CCn4c(=O)n(-c5ccccc5)c(=O)n4[C@@H]3[C@H](O)[C@@H]3O[C@H]23)cc1
inactive: Potency [1] | Potency [2] | Potency [3] | Potency [4] | Potency [5]

COC(=O)C1=C(C(=O)OC)[C@@H]2N(C)c3ccccc3[C@@]23CCC(=O)N(Cc2ccc(OC)cc2)C3=N1
inactive: Potency [1] | Potency [2] | Potency [4] | Potency [5]

COC(=O)C1=C(C(=O)OC)[C@@H]2N(C)c3ccccc3[C@@]23C[C@@H](C(=O)OC)N(C(=O)c2ccc(Br)cc2)C3=N1
inactive: Potency [1] | Potency [2] | Potency [3] | Potency [4] | Potency [5]

CCN(CC)CC(O)CN1CCCCc2nc(C)c(C)cc21 (stereo not given)
inactive: Potency [1] | Potency [2] | Potency [3] | Potency [4] | Potency [5]

C[C@H]1Cc2c(COc3ccccc3)nc3c(c2CO1)CN(C(=O)NCc1ccco1)CC3
inactive: activity, negative = inhibition [1] -0.216% [at 1.12 µM] | Potency [2] | Potency [4] | Potency [5]

CC(=O)O[C@H](C(=O)O[C@@H]1C[C@@H](CCC[C@H]2O[C@H](C(=O)OC(C)C)CC[C@@H]2C)O[C@@H](CC#N)C1)c1ccccc1
inactive: Potency [1] | Potency [2] | Potency [4] | Potency [5]

CC1=C[C@@H](C)O[C@@]2(C1)C(=O)Nc1cccc(Br)c12
inactive: Potency [1] | Potency [2] | Potency [4] | Potency [5]
